The values below come from PubChem BioAssay (NCATS).

Experiment [1] can be described thus: AP1 Signaling Pathway (AID 357; active = well fitted curve in either direction with a large enough effect, not every such curve was filed as active;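 also: ME-180 reporter cells stimulated with EGF at its EC50 level; % is scaled to controls: 0 for no effect and ±100 for the full control effect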). Particulars: ME-180 AP-1-bla reporter, EGF-induced, beta-lactamase ratio, 5 h; at 7.69 µM (top of the series) unless noted. The gist of the method: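 Modulation of EGF-driven AP-1 transcription was assessed with a beta-lactamase reporter in ME-180 cells. Compound and EC50 EGF were co-incubated 5 hours at 37 °C before 2.5-hour CCF4 loading at room temperature and dual-emission reading.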

The target of experiment [2] is Cytochrome P450 1A2 (Homo sapiens) (UniProt P05177). The experiment in a line: p450-cyp1a2 (AID 410; calls by dose curve; also: potency is read from the fitted curve at half-maximal effect;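 as to activity change, negative = inhibition: -100% = full effect of reference inhibitor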). The gist of the method: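 20nM CYP1A2, 100uM Luciferin-ME (=Km), 100mM KPO4; cpd 10 min RT; +NADPH regen, 60 min RT; stop/detect 20 min; luminescence. Normalized to furafylline 57 uM = full inhibition.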
Experiment [3] in a line: NFAT Signaling Pathway (AID 444; active = well fitted curve in either direction with a large enough effect, not every such curve was filed as active;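 also: carbachol stimulus at about its EC50 of 1 µM final; % is scaled to controls: 0 for no effect and ±100 for the full control effect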). The following applies: Jurkat NFAT-bla M1, carbachol, beta-lactamase ratio, 5 h; at 7.69 µM (top of the series) unless noted. The method in brief:
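Read-out: CCF4 FRET ratio (460 nm/530 nm) after 1 h RT dye loading, used for %activity and AC50 from titration series. Cells: Jurkat NFAT-β-lactamase/M1 line, treated with compound plus 1 uM carbachol for 5 h, 37 °C.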

Experiment [4] is described as follows: Stat Signaling Pathway (AID 446; active = well fitted curve in either direction with a large enough effect, not every such curve was filed as active;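 also: ME-180 cervical cancer cells given 40 pM IL-6 alongside compound; SIE-controlled beta-lactamase reporter measured as 460/530 nm FRET emission ratio; % is scaled to controls: 0 for no effect and ±100 for the full control effect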). Particulars: ME-180 (cervical carcinoma) SIE beta-lactamase reporter, IL-6 stimulated, 5 h; at 7.69 µM (top of the series) unless noted. The method in brief: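 Compound effects on IL-6-induced STAT reporter activity were measured in ME-180 cells. After overnight culture, cells were co-treated with 40 pM IL-6 for 5 hrs before beta-lactamase substrate loading at room temperature.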

For experiment [5], the target named is Glucocorticoid receptor (Homo sapiens) (UniProt P04150). The experiment in a line: GR-GFP Redistribution (AID 450;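 active = compounds whose dose series gives a full or clear partial fitted curve of increased nuclear translocation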; also: potency is read from the fitted curve at half-maximal effect). Particulars: U2OS GR-GFP nuclear translocation, laser cytometry, 2 h.
The target is the same in experiment [6]. The experiment in a line: GR-EFC Redistribution (AID 451; calls by dose curve; also: potency is read from the fitted curve at half-maximal effect). Particulars: CHO-K1 GR-EFC translocation, beta-gal luminescence, 2 h. The method in brief: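 Translocation of GR-ED fusion to nuclear EA restores b-gal, read by luminescence after 1 h room-temperature detection. Engineered CHO-K1 biosensor cells, 1,000/well, exposed 2 h at 37 C to titrations up to 46 uM final.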

Experiment [7] concerns the target Mitogen-activated protein kinase 10 (Mus musculus) (UniProt Q61831). The experiment in a line: JNK3 AlphaScreen Assay (AID 530; active = well fitted curve in either direction with a large enough effect, not every such curve was filed as active;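 also: kinase came from lysate of stimulated human HepG2 cells; signal reports phosphorylation of biotinylated GST-cJun 1-79 at Ser73 with 10 µM ATP; % is scaled to controls: 0 for no effect and ±100 for the full control effect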). The gist of the method:
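Kinase buffer: 20 mM Tris-HCl pH 7.6, 10 mM MgCl2, 1 mM DTT, 0.1 mM Na3VO4, 0.01% Tween-20; ATP 10 uM. Substrate biotin-GST-cJun(1-79), enzyme from activated HepG2 lysates. Detection by Ser73 phospho-antibody AlphaScreen.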
(Bead proximity is the source of the signal in Alpha formats.)

Experiment [8] concerns the target 3',5'-cyclic-AMP phosphodiesterase 4B (Homo sapiens) (UniProt Q07343). The experiment in a line: qHTS Assay for Inhibitors of PDE-IV (AID 607; active = well fitted activation curve with a large enough effect in the main read-out, with a control signal flat, not every such curve was filed as active; also: % of control where 0% means no effect). The gist of the method: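 ACTOne HEK293 cells carry a modified cAMP-gated CNG channel and express endogenous PDE4; plated 1000 cells/well, compounds up to 22.9 uM final. Membrane-potential dye fluorescence (ex 535/em 590) was read; parental cells received 10 uM forskolin + 100 uM RO 20-1724.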
For orientation: In qHTS, concentration-response curves come from the screen itself.

Experiment [9] is described as follows: qHTS Assay for Identification of Small Molecule Agonists for Thrombopoietin (TPO) Signaling Pathway (AID 917). Also: % is scaled to controls: 0 for no effect and ±100 for the full control effect. The gist of the method: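 First, Ba/F3 cells with human TPO receptor were held overnight without IL-3. Next, compounds and TPO (26 pM final) were added. After 24 hrs at 37 C, luciferase detection reagent was added and luminescence measured following 10 min at room temperature.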

Experiment [10] concerns the target Muscarinic acetylcholine receptor M1 (Rattus norvegicus) (UniProt P08482). The experiment in a line: qHTS Assay for Antagonists of Acetylcholine Muscarinic M1 Receptor: Kinetic Measurement of Intracellular Calcium Response (AID 943). Also: nearly all actives have a fitted effect of over 75% in size. The gist of the method: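 Read-out: peak over basal Fluo-4 fluorescence, kinetic at 1 Hz for 4 min after EC80 carbachol (100 nM final). Rat M1-CHO cells, dye loaded 1 h at 37C, compound added 10 min before agonist.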

Experiment [11] has the same target. The experiment in a line: qHTS Assay for Antagonists of Acetylcholine Muscarinic M1 Receptor: Measurement of IP-One Response (AID 944). Also: nearly all actives have a fitted effect of over 75% in size. The gist of the method:
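Read-out: HTRF competition between d2-IP1 and Eu-cryptate anti-IP1 antibody, emission 620 and 665 nm. Stimulus was carbachol, EC80 (200 nM), for 30 min in M1-CHO cells (rat receptor), after 10 min compound pre-treatment.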

Experiment [12] has as its target Pyruvate kinase (Leishmania mexicana) (UniProt Q27686). The experiment in a line: qHTS Validation Assay for Inhibitors of Leishmania Mexicana Pyruvate Kinase (AID 945).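 Also: 0% = DMSO only neutral control wells.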 The gist of the method: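 Purified LmPYK (E451W mutant, 0.2 nM) was incubated 1 h at room temperature with 0.5 mM PEP and 0.1 mM ADP in 50 mM imidazole pH 7.2, 50 mM KCl, 7 mM MgCl2; ATP formed was read by PKLight luminescence, normalized to DMSO wells.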

For experiment [13], the target named is Pyruvate kinase PKM (Homo sapiens) (UniProt P14618). The experiment in a line: qHTS Assay for Activators of Human Muscle Pyruvate Kinase (AID 954; active = well fitted curve in the direction sought with a large enough effect, not every such curve was filed as active;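 also: 0% = uninhibited enzyme and -100% = no enzyme or full thiadiazolimine inhibition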). The method in brief: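 A coupled luminescent readout tracked ATP made from ADP by purified PKM2. Final conditions included 0.1 nM enzyme, PEP and ADP at 0.5 and 0.1 mM, pH 7.2 imidazole buffer with BSA, and a one-hour room-temperature reaction.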

Experiment [14] has as its target Alpha-galactosidase A (Homo sapiens) (UniProt P06280). The experiment in a line: Counterscreen for Glucocerebrosidase Inhibitors: qHTS Assay for Human alpha-Galactosidase at pH 4.5 (AID 992). Also: 0% is about no effect. The method in brief: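 Citrate buffer pH 4.5, Tween-20 0.005%. Enzyme 2 nM, substrate 80 uM, 20 min RT. Stop pH 10. Fluorescence Ex 365/Em 440. AC50 by Hill fit.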
(In general: A counterscreen serves to expose hits that act by an unwanted route or on another target.)

Experiment [15] concerns the target alpha-glucosidase (Oryza sativa, rice) (UniProt Q653V4). The experiment in a line: Counterscreen for Glucocerebrosidase Inhibitors: qHTS Assay for Rice alpha-Glucosidase at pH 5.0 (AID 997).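 Also: 0% = full activity with enzyme and -100% = basal without enzyme.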 The gist of the method: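 Endpoint fluorogenic assay at pH 5.0: compounds (0.7 nM to 77 uM) titrated against 4 nM rice enzyme and 400 uM 4-MU-alpha-glucoside for 20 min at room temperature; NaOH/glycine stop, read ex 365/em 440 nm, Hill-fitted AC50.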

Experiment [16] concerns the target Cytochrome P450 3A4 (Homo sapiens) (UniProt P08684). The experiment in a line: qHTS Assay for Activators of Cytochrome P450 3A4 (AID 885). Also: nearly all actives have a fitted effect of over 65% in size. The method in brief: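 CYP3A4 activity: Luciferin-PPXE O-dealkylation, 25uM substrate, 200mM KPO4, RT throughout. Read-out is luciferase luminescence; higher values reflect activation.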
A short description of experiment [17]: qHTS Assay for Identification of Small Molecule Antagonists for NFkB Signaling Pathway (AID 895; active = well fitted inhibition curve with a large enough effect in the signal ratio, with a control signal flat, not every such curve was filed as active; the % refers to the signal ratio; also: potency is read from the fitted curve at half-maximal effect). The gist of the method: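 Beta-lactamase reporter read-out (460 and 530 nm emission ratio, 405 nm excitation, 2 hrs substrate loading RT) after 5 hr stimulation with 10 pM TNF alpha in compound-treated NFkB-bla ME-180 cells in low-serum medium.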
Experiment [18] deals with Cytochrome P450 2C19 (Homo sapiens) (UniProt P33261). The experiment in a line: qHTS Assay for Inhibitors and Substrates of Cytochrome P450 2C19 (AID 899). Also: % is scaled to controls: 0 for no effect and ±100 for the full control effect; nearly all actives have a fitted effect of over 60% in size. The method in brief:
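5nM enzyme + 10uM Luciferin-H EGE (=KM), 50mM KPO4; cpd pin-transferred, 10 min 37C; NADPH regen, 60 min 37C; stopped w/ luciferin detection reagent, 20 min; luminescence. Normalized to 57uM ketoconazole (AC100).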

Experiment [19] concerns the target Guanine nucleotide-binding protein G(i) subunit alpha-1 (Homo sapiens) (UniProt P63096). The experiment in a line: qHTS Assay for Inhibitors of RGS12 GoLoco Motif Activity (Green Fluorophore) (AID 879).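 Also: 0% = labeled peptide with Gαi1 and full inhibition = labeled peptide alone without protein; negative values mean loss of peptide binding seen as reduced polarization.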 The gist of the method:
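A drop in FITC polarization marked displacement of the FITC-tagged RGS12 GoLoco peptide (10 nM) from Gαi1 (50 nM). Compounds were incubated 10 min at room temperature in Tris pH 7.5 buffer containing 150 mM NaCl, 0.1 mM GDP and 0.05% NP40; unlabeled peptide titration served as control.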

Structures are written as SMILES. Values without a mark were called inactive. Records with an inconclusive call do not appear. Activity calls are given as the source filed them. Unless noted, calls follow the shape of the dose curve; as a rule, active = well fitted curve in the direction sought with a large enough effect; inconclusive = small, poorly fitted or top-dose-only effect, or another doubt; inactive = no such curve, though single readings can be large; an effect the other way counts as inactive or inconclusive.

Alpha-galactosidase A (Homo sapiens), sequence (P06280 whole entry, looked up): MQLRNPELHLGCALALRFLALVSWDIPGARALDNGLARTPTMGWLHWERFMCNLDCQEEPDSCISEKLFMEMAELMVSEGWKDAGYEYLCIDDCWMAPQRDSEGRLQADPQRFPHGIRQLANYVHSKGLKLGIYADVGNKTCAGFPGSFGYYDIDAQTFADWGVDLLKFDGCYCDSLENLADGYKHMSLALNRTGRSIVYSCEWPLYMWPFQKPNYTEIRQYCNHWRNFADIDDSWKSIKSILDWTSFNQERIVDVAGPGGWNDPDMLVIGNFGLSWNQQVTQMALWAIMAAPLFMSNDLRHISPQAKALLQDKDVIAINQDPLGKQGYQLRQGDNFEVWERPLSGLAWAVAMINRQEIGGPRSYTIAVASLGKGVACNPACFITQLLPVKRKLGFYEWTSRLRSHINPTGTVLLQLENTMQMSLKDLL
3',5'-cyclic-AMP phosphodiesterase 4B (Homo sapiens), sequence (Q07343 whole entry, looked up): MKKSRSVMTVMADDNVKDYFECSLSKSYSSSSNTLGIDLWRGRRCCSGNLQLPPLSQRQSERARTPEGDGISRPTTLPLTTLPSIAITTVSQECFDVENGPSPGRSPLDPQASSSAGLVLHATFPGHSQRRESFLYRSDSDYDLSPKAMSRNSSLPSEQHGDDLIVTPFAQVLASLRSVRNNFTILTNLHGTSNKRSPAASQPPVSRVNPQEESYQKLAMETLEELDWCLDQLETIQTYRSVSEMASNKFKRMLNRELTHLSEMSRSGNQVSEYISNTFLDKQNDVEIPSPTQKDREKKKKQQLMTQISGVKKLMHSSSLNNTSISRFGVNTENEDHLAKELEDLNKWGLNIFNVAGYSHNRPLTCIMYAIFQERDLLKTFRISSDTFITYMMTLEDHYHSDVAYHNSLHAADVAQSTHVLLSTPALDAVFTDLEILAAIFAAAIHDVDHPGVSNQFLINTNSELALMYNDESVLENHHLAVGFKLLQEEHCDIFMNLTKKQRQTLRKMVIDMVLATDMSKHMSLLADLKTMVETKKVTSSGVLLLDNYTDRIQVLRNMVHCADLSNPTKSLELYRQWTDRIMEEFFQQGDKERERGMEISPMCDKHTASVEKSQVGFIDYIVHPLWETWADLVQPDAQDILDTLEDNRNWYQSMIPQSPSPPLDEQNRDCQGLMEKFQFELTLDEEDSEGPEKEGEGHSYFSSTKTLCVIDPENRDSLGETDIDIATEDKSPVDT
Pyruvate kinase PKM (Homo sapiens), sequence (P14618 whole entry, looked up): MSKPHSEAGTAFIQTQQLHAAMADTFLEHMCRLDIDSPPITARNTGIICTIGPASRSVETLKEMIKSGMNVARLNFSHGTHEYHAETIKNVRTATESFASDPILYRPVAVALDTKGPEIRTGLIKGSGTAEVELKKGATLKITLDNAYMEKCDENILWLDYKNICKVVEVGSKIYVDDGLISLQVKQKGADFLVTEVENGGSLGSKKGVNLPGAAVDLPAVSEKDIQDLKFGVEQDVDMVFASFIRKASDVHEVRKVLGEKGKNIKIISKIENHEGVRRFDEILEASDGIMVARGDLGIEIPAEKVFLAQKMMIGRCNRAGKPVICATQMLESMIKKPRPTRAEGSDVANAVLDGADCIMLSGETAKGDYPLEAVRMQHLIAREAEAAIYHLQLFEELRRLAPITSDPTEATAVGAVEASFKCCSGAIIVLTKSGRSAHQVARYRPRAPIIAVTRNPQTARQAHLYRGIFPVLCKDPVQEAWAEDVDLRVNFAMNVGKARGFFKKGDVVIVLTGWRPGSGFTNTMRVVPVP
Cytochrome P450 1A2 (Homo sapiens), sequence (P05177 whole entry, looked up): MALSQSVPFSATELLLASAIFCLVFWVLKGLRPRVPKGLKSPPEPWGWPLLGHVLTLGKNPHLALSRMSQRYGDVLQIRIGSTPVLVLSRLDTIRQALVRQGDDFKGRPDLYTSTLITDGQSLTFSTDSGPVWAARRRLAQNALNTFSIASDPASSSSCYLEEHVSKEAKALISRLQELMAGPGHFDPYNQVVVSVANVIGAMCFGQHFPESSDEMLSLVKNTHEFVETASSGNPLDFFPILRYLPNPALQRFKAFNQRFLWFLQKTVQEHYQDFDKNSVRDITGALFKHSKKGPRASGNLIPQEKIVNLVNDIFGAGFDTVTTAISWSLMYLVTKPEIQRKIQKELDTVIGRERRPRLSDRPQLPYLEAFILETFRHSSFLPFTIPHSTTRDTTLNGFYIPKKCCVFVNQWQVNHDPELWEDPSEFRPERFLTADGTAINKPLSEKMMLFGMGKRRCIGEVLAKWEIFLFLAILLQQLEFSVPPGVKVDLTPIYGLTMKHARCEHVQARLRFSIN
Pyruvate kinase (Leishmania mexicana), sequence (Q27686 2-499 E452W): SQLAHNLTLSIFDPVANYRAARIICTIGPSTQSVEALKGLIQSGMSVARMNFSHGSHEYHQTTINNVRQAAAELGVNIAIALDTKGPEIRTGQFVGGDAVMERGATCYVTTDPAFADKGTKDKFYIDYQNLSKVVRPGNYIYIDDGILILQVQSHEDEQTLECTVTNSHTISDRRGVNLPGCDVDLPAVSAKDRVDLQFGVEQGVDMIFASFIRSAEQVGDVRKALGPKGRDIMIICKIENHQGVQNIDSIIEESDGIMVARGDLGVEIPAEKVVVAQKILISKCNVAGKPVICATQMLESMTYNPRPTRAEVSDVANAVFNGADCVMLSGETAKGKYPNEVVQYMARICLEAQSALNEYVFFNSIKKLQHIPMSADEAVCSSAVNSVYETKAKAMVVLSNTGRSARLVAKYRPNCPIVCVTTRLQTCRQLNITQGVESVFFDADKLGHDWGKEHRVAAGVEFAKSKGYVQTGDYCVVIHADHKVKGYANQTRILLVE
Cytochrome P450 3A4 (Homo sapiens), sequence (P08684 whole entry, looked up): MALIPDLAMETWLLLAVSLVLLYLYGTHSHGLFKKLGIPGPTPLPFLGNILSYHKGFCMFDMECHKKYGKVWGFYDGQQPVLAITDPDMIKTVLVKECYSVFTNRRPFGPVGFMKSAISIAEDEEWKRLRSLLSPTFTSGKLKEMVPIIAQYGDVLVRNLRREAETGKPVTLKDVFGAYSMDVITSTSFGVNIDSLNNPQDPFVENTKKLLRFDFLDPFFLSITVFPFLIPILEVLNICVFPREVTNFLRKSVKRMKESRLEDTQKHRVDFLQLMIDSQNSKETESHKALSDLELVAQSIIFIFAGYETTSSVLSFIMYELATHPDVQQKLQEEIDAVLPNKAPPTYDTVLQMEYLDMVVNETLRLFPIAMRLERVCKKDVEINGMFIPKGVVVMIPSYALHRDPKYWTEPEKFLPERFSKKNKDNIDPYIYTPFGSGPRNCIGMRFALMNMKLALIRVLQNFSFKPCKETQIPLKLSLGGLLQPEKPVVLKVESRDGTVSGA
Muscarinic acetylcholine receptor M1 (Rattus norvegicus), sequence (P08482 whole entry, looked up): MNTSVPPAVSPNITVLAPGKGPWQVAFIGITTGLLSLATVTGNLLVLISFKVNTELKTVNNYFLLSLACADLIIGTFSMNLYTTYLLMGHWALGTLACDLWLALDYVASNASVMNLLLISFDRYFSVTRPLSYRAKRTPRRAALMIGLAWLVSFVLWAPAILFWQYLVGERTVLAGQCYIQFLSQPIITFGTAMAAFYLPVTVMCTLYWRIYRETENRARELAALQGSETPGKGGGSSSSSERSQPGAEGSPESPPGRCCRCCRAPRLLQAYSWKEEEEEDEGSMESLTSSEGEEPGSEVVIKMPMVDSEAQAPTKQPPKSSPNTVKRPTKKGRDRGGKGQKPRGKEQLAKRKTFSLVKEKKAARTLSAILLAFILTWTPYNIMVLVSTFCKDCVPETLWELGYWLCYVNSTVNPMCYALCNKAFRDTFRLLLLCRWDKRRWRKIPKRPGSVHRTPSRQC
Glucocorticoid receptor (Homo sapiens), sequence (P04150 whole entry, looked up, the tested form may be a part): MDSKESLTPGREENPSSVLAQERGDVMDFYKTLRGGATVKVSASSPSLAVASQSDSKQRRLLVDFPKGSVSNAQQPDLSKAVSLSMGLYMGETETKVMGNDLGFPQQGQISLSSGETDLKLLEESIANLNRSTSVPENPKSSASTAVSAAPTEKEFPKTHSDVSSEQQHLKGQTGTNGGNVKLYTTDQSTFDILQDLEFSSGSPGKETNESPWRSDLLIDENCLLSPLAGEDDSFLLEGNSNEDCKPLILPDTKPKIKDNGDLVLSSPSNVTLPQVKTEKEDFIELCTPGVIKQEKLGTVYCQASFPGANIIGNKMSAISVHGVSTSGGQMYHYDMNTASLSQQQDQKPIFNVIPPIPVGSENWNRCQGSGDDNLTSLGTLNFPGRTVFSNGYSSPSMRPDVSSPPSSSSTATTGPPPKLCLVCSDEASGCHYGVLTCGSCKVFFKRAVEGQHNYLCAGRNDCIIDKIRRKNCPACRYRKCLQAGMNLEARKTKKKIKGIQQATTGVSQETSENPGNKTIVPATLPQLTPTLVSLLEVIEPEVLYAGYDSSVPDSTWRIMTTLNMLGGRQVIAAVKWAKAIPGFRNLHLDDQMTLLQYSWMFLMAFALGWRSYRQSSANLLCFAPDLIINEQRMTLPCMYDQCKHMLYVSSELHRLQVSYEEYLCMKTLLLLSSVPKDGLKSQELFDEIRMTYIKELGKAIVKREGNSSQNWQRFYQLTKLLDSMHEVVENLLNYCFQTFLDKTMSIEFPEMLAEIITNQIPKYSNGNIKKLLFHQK
Cytochrome P450 2C19 (Homo sapiens), sequence (P33261 whole entry, looked up): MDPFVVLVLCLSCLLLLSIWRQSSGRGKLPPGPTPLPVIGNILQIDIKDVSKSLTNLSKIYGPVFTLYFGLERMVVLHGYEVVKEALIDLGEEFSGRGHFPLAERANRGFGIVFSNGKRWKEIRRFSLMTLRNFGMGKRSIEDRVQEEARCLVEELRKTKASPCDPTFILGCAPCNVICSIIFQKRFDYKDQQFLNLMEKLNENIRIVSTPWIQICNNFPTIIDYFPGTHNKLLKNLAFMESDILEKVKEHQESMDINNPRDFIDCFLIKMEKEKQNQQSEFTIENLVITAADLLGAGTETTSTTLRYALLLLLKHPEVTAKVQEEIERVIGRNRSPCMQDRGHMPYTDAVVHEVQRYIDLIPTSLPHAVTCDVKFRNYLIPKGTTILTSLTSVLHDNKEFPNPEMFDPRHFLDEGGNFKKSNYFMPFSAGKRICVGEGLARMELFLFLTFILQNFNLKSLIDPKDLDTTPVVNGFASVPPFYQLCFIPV

In the case of `Nc1nc2c(nc(Br)n2[C@@H]2O[C@H]3COP(=O)(O)O[C@@H]3[C@H]2O)c(=O)[nH]1`, the activity change, negative = inhibition in experiment [1] was 8.86% [at 38 µM]; in experiment [3], -0.742% [at 38 µM]. Besides, the Potency entry in experiment [2], in experiment [7], in experiment [8], in experiment [10], in experiment [11] and in [15] was “inactive” each time. Moreover, the activity, negative = inhibition in [4] was -10.7% [at 38 µM]. The figures for the Potency in experiment [5] and in experiment [6] were 12.1 µM (active) and greater than 46 µM, respectively. The outcome in experiment [9], in experiment [12], in experiment [13] and in [14] was inactive.
As for `C[C@@H](Cc1ccccc1)Nc1ncnc2c1ncn2[C@@H]1O[C@@H](CO)[C@H](O)[C@@H]1O`, the figures for the activity change, negative = inhibition in experiment [1] and in experiment [3] were -12.1% [at 38 µM] and -0.283% [at 38 µM], respectively. Moreover, the Potency result in experiment [2], in experiment [7], in experiment [8], in experiment [16], in experiment [11] and in experiment [15] was “inactive” each time. Also, the activity, negative = inhibition in experiment [4] was -0.703% [at 38 µM]. The results for the Potency in experiment [5], in [6] and in experiment [17] were greater than 46 µM, greater than 46 µM and 3.98 µM (active), respectively. For the same compound, the call in experiment [9], in experiment [12] and in [14] was inactive.
As for `CC(=O)CC(=O)Nc1ccc2ccccc2c1`, the activity change, negative = inhibition was 6.48% in experiment [1] and 11.8% in experiment [3]. Also, the Potency was 2 µM (active) in experiment [2], greater than 46 µM in experiment [5] and greater than 9.22 µM in experiment [6]. The activity, negative = inhibition in experiment [4] was 6.17%. Further, the Potency result in experiment [7], in [8] and in experiment [18] was “inactive” throughout.
As to `CCCCC[C@H](CC(=O)NO)C(=O)N[C@@H](C(=O)N1CCC[C@H]1CO)C(C)C`, the activity change, negative = inhibition in [1] is 26.8% [at 38 µM]; in experiment [3], 6.72% [at 38 µM]. Also, the Potency result in experiment [2], in [8], in experiment [16], in experiment [18], in [10] and in [11] was “inactive” each time. In addition, the Potency result in [15] was “inactive”. Besides, the activity, negative = inhibition in experiment [4] is 7.77% [at 38 µM]. Further, the Potency in experiment [5] and in experiment [6] was greater than 46 µM in each case. Also, the result in [19], in experiment [12], in experiment [13] and in experiment [14] was inactive.
In the case of `CC(C)(C)c1onc(OCP(=O)(O)O)c1C[C@@H](N)C(=O)O`, the activity change, negative = inhibition in experiment [1] is -0.711% [at 38 µM]; in experiment [3], 8.86% [at 38 µM]. For the same compound, the Potency result in experiment [2], in [8], in experiment [17], in experiment [10], in [11] and in experiment [15] was “inactive” throughout. Moreover, the activity, negative = inhibition in experiment [4] was -10.4% [at 38 µM]. Moreover, the Potency in experiment [5] and in experiment [6] was greater than 46 µM each time. Further, the compound was classed as inactive in experiment [9], in experiment [12], in experiment [13] and in experiment [14].
`O=C(Nc1ccccc1)N1CCC2(CC1)CCN(C(=O)c1ccco1)CC2`: the activity change, negative = inhibition in experiment [1] is -11.7%; in experiment [3] it was -5.38%. Moreover, the Potency in [2] was 10 µM (active); in experiment [6], greater than 46 µM. In addition, in experiment [4], the activity, negative = inhibition was 15.9%. For the same compound, the Potency entry in experiment [7] and in experiment [8] was “inactive” throughout.
As for `C[C@@H]1C[C@H]2[C@H]3C[C@@H](F)C4=CC(=O)C=C[C@]4(C)[C@@]3(Cl)[C@@H](O)C[C@@]2(C)[C@@H]1C(=O)COC(=O)C(C)(C)C`, the values for the activity change, negative = inhibition in [1] and in experiment [3] were -11.4% [at 17.2 µM] and -26.1% [at 17.2 µM], respectively. Further, the Potency result in [2], in experiment [7], in experiment [8] and in [16] was “inactive” in each case. Besides, the activity, negative = inhibition in experiment [4] was -9.29% [at 17.2 µM].
